Assay results from PubChem BioAssay (NCI).
The panel holds about 83,000 compounds, 20% with a hit somewhere; the sample as a whole holds those more often.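 Note: values are percent growth. 100 is the growth of untreated cells, values between 100 and 0 indicate rising inhibition; between -100 and 0 indicates cell death.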 Active and inactive are the calls of the source. The calls were made as follows: active = growth percent below 10; inactive = the rest.

Each compound was assayed on HL-60(TB) leukemia (assay: NCI-60 one-dose screen, 48 h (100 = growth as untreated, 0 = no growth, -100 = all killed)). Settings: 10 µM unless noted.
In the case of `COC(=O)[C@@H](Cc1c[nH]c2ccccc12)NC(=O)[C@H](Cc1ccccc1)NCc1ccncc1`, the growth was 80.6% (inactive). For `O=[N+]([O-])c1ccc(-n2[nH]nnc2=S)cc1`, the growth was 105% (inactive). For `CCCCCCCCn1ccc2cc(NC(=O)Cn3cc(CN4CCOCC4)nn3)ccc21`, the growth was 97.4% (inactive). In the case of `CCN1C(=O)N(CC)C2C1N=C(SC)N2/N=C/C=C/c1ccccc1OC` (configuration not stated), the growth was -13.4% (active). In the case of `COC(=O)[C@H](Cc1cn(C)cn1)NC(=O)[C@H](CC(C)C)NC(=O)Nc1cc(C(F)(F)F)cc(C(F)(F)F)c1`, the growth was -72.6% [100 µM] (active). With `CCCCCCCCCCC1CO1` (configuration not stated) the growth was 104% (inactive). In the case of `COCCn1cc(-c2csc(-c3c[nH]c4ccc(Br)cc34)n2)c2cccnc21`, the growth was 20.5% (inactive). With `O=C(c1ccc(Cl)cc1)c1ccccc1Cl` the growth was 96.4% (inactive). In the case of `CCOC(=O)c1c(NC(=O)c2ccccc2)sc2c3c(ccc12)OCN(C)C3`, the growth was -62.5% (active). For `COc1cc(/C=C/c2cc(/C=C/c3ccc(O)c(OC)c3)n(C(=O)Nc3ccc(F)c(Cl)c3)n2)ccc1O`, the growth was -28.9% (active). In the case of `C#Cc1cccc(Nc2ncnc3ccc(NC(=O)c4ccccc4)cc23)c1`, the growth was 71.9% (inactive). `CCCC(F)C(=O)O` (configuration not stated) was tested, and the growth was 97.3% (inactive). For `N=C(N)c1ccc(-c2ccc(-c3cc(Cl)cc(Cl)c3)s2)cc1`, the growth was -57.6% (active). With `C=CCN1C=CC(=O)[C@H](O[Si](C)(C)C(C)(C)C)[C@@H]1/C=C/c1ccccc1` the growth was -33.3% [100 µM] (active). For `Cc1cc(O)ccc1Sc1ccccc1[N+](=O)[O-]`, the growth was 115% (inactive). `C#CC(O)c1ccccc1` (configuration not stated) was tested, and the growth was 108% (inactive). `CCOC(=O)c1nc(Nc2ccc(NC(=O)Nc3ccc(F)cc3)cc2)c2ccccc2n1` was tested, and the growth was 110% (inactive). With `Cc1cc(C(C)(CC(C)C)c2ccc(O)c(C)c2)ccc1O` the growth was 106% (inactive). `O=C(Nc1ccccc1[N+](=O)[O-])c1ccc(Cl)c(Cl)c1` was tested, and the growth was 90.2% (inactive). With `c1ccc(-c2ccc(-c3ccccc3)[nH]2)cc1` the growth was 91.2% (inactive). With `O=S(=O)(NCCCNc1nccc(-c2c(-c3cccc(F)c3)nc3sccn23)n1)c1cccc(F)c1` the growth was 40.5% (inactive). In the case of `C=CC(=O)Nc1cccc(C)c1Nc1cc(-c2cccnc2Cc2c(C)c(OC)cc(OC)c2C)ncn1`, the growth was -23% (active). `COc1ccc(/C(=C\c2cc(OC)c(OC)c(OC)c2)C(=O)N2CCCNCC2)cc1` was tested, and the growth was 96.4% (inactive). For `O=C1/C(=C/c2ccc(F)cc2)CN(C(=O)CCN2CCC(=NO)CC2)C/C1=C\c1ccc(F)cc1`, the growth was -8.33% (active). With `CCCCCCc1nc2c(c(C)nn2-c2ccccc2)c2c1CCCCC2` the growth was 108% (inactive). In the case of `CCOC(OCC)c1cnc2nc(NC(C)=O)[nH]c(=O)c2n1`, the growth was 123% (inactive). With `C[C@@H](Oc1ccc(C(=O)NS(=O)(=O)C(C)(C)C)cc1C(F)(F)F)c1ccc(Oc2ccccc2)cn1` the growth was 15.8% (inactive).
